Experimental data taken from publication PMC7826789 (International Journal of Molecular Sciences, 2021).

What was measured:
Settings in all cases: Compound Concentration (nM):1000
NEK3 = test system: NEK3
NEK4 = test system: NEK4
NEK5 = test system: NEK5
NEK6 = test system: NEK6
NEK7 = test system: NEK7
NEK9 = test system: NEK9
NIK = test system: T1, NIK
T1 construct: gene MAP3K14

NIM1 = test system: T2, NIM1
T2 construct: gene MGC42105

NLK = test system: NLK
OSR1 = test system: T3, OSR1
T3 construct: gene OXSR1

PAK1 = test system: PAK1
PAK2 = test system: PAK2
PAK3 = test system: PAK3
PAK4 = test system: PAK4
PAK6 = test system: PAK6
PAK7 = test system: PAK7
PCTK1 = test system: T4, PCTK1
T4 construct: gene CDK16

PCTK2 = test system: T5, PCTK2
T5 construct: gene CDK17

PCTK3 = test system: T6, PCTK3
T6 construct: gene CDK18

PDGFRA = test system: PDGFRA
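Further: KINOMEscan scanMAX binding as percent activity remaining versus control; lower means stronger binding.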

| Structure (SMILES) | Percent Control (NEK3) | Percent Control (NEK4) | Percent Control (NEK5) | Percent Control (NEK6) | Percent Control (NEK7) | Percent Control (NEK9) | Percent Control (NIK) | Percent Control (NIM1) | Percent Control (NLK) | Percent Control (OSR1) | Percent Control (PAK1) | Percent Control (PAK2) | Percent Control (PAK3) | Percent Control (PAK4) | Percent Control (PAK6) | Percent Control (PAK7) | Percent Control (PCTK1) | Percent Control (PCTK2) | Percent Control (PCTK3) | Percent Control (PDGFRA) |
| --- | --- | --- | --- | --- | --- | --- | --- | --- | --- | --- | --- | --- | --- | --- | --- | --- | --- | --- | --- | --- |
| COc1ccccc1-c1cc(/C=C2\C(=O)Nc3ncc(Br)cc32)cc(Br)c1O [GW442130X] | 100% | 100% | 100% | 100% | 100% | 100% | 100% | 100% | 100% | 77% | 100% | 100% | 67% | 100% | 100% | 98% | 79% | 100% | 100% | 71% |
| Cl.O=C(O[C@H]1CN[C@H](C#Cc2cc3ncnc(Nc4ccc5c(cnn5Cc5ccccc5)c4)c3s2)C1)N1CCOCC1 [GSK200398A] | 94% | 100% | 100% | 100% | 98% | 95% | 100% | 89% | 93% | 100% | 100% | 100% | 63% | 100% | 100% | 89% | 83% | 96% | 100% | 83% |
| C/C(Nc1ccc(S(N)(=O)=O)cc1)=C1/C(=O)Nc2ccccc21 [GW335962X] | 96% | 77% | 97% | 100% | 95% | 95% | 78% | 86% | 87% | 94% | 82% | 80% | 64% | 89% | 85% | 100% | 23% | 100% | 78% | 6.1% |
| COc1ccc2cc(-c3c(-c4ccncc4)nc(-c4ccc(S(C)(=O)=O)cc4C)n3C)ccc2c1 [SB-633825] | 65% | 75% | 35% | 91% | 65% | 57% | 53% | 63% | 81% | 70% | 87% | 85% | 12% | 81% | 97% | 87% | 74% | 100% | 100% | 91% |
| NS(=O)(=O)c1ccc(N/N=C2\C(=O)Nc3ccc(C(=O)NCc4ccncc4)cc32)cc1 [GW300657X] | 84% | 89% | 92% | 97% | 62% | 64% | 95% | 72% | 96% | 75% | 100% | 100% | 63% | 100% | 81% | 87% | 0.2% | 22% | 68% | 27% |
| CC1=C(C(=O)Nc2ccc3[nH]ncc3c2)C(c2ccc(Cl)c(Cl)c2)CC(=O)N1 (centres unmarked) [GSK299115A] | 80% | 89% | 58% | 95% | 87% | 68% | 76% | 79% | 78% | 73% | 94% | 84% | 96% | 82% | 79% | 91% | 85% | 100% | 93% | 100% |
| Cc1cc(O)cc(C)c1/C=C/c1cncc(C(N)=O)c1 [GW435821X] | 89% | 86% | 100% | 100% | 100% | 100% | 100% | 100% | 92% | 100% | 99% | 100% | 84% | 100% | 98% | 100% | 100% | 100% | 93% | 18% |
| Cl.O=C(Nc1ccc(Oc2ccc3[nH]c(NC(=O)c4ccco4)nc3c2)cc1)Nc1cc(C(F)(F)F)ccc1F [GW683134A] | 97% | 81% | 96% | 100% | 100% | 10% | 100% | 97% | 87% | 100% | 100% | 100% | 5.6% | 100% | 92% | 100% | 100% | 100% | 100% | 11% |
| Cl.O=S1CCN(Cc2ccc(-c3ccc4ncnc(Nc5ccc(OCc6ccccc6)c(F)c5)c4c3)o2)CC1 [GW576924A] | 100% | 100% | 100% | 100% | 100% | 100% | 100% | 100% | 100% | 100% | 100% | 100% | 78% | 100% | 100% | 100% | 100% | 100% | 100% | 84% |
| Cl.c1ccc(Cc2nc3ccc(Nc4ncnc5ccccc45)cc3[nH]2)cc1 [GR269666A] | 100% | 100% | 100% | 100% | 100% | 100% | 100% | 94% | 100% | 100% | 100% | 100% | 100% | 100% | 100% | 100% | 100% | 100% | 100% | 49% |
| NS(=O)(=O)c1ccc(N/N=C2\C(=O)Nc3ccc(Cl)cc32)cc1 [GW280670X] | 100% | 100% | 100% | 100% | 100% | 100% | 100% | 100% | 100% | 100% | 100% | 100% | 100% | 100% | 100% | 100% | 26% | 100% | 100% | 28% |
| CN(C)CCNC(=O)Nc1ccc(N(C)c2ccnc(Nc3ccc(CS(C)(=O)=O)cc3)n2)cc1.Cl [GW830900A] | 63% | 100% | 91% | 96% | 93% | 96% | 88% | 88% | 82% | 100% | 99% | 79% | 2.1% | 71% | 90% | 71% | 100% | 100% | 100% | 2% |
| COc1cc(C=NNc2ncnc3c2cnn3-c2ccccc2)ccc1O [GW513184X] | 100% | 100% | 76% | 82% | 100% | 100% | 92% | 100% | 100% | 100% | 100% | 100% | 50% | 100% | 100% | 100% | 29% | 38% | 84% | 63% |
| NS(=O)(=O)c1ccc(Nc2ncc(-c3ccccc3)o2)cc1 [GW572399X] | 84% | 100% | 100% | 100% | 78% | 100% | 91% | 96% | 100% | 100% | 100% | 100% | 86% | 100% | 87% | 100% | 3.8% | 100% | 100% | 8.8% |
| O=C(Nc1n[nH]c2nc(-c3ccc(O)cc3)c(Br)cc12)C1CC1 [SB-725317] | 100% | 88% | 100% | 100% | 86% | 98% | 100% | 84% | 54% | 100% | 89% | 60% | 71% | 100% | 100% | 100% | 24% | 62% | 77% | 29% |
| COc1ccc(COc2ccc(Cc3cnc(N)nc3N)cc2OC)cc1 [GW632580X] | 97% | 77% | 100% | 95% | 77% | 85% | 94% | 86% | 100% | 100% | 100% | 100% | 62% | 100% | 92% | 100% | 84% | 100% | 73% | 91% |
| COc1ccc2[nH]c3c4[nH]c5ccc(OC)cc5c4c4c(c3c2c1)C(=O)NC4=O [GW296115X] | 67% | 85% | 76% | 87% | 92% | 100% | 20% | 100% | 52% | 100% | 70% | 91% | 4.2% | 90% | 100% | 91% | 99% | 72% | 80% | 11% |
| COc1cc(N2CCN(C(C)C)CC2)ccc1Nc1nc(Nc2ccc(F)cc2C(=O)NC[C@@H](O)CO)c2cc[nH]c2n1 [GSK1392956A] | 100% | 100% | 83% | 100% | 100% | 100% | 100% | 96% | 100% | 89% | 100% | 100% | 100% | 100% | 89% | 67% | 82% | 100% | 100% | 91% |
| COc1cccc(-c2c[nH]c3c(N/N=C/c4ccncc4)ncnc23)c1 [GW814408X] | 69% | 100% | 82% | 100% | 100% | 100% | 68% | 92% | 97% | 100% | 100% | 94% | 1.9% | 100% | 100% | 100% | 28% | 75% | 100% | 8.2% |
